Screen size: about 420,000 compounds; about 64,000 (15%) were called active. Not shown: some 27% with an inconclusive outcome. Calls come from the whole dose curve; as a rule, active = well fitted inhibition curve with a large enough effect; inconclusive = small, poorly fitted or top-dose-only effect; inactive = flat fitted curve, though single readings scatter. A selection follows.
% is set by controls: 0 for no effect and ±100 for the full control effect; potency is the fitted concentration of half-maximal effect.

The nature of the experiment: qHTS for Inhibitors of human tyrosyl-DNA phosphodiesterase 1 (TDP1): qHTS in cells in absence of CPT. Note: nearly all actives have a fitted effect of over 55% in size. Particulars: DT40 Tdp1-/- hTDP1 cells, no CPT, ATP luminescence, 48 h; activity change, negative = growth inhibition: at 46.2 µM (top of the series). The method, boiled down: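 Stably hTDP1-transfected Tdp1-null chicken DT40 cells were treated with library compounds minus camptothecin and grown for at least 48 hr at 37 °C, after which cellular ATP was quantified by luminescence.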
In the case of `COc1ccc(C(=O)N(C)CC(O)c2ccccc2)cc1OC1CCN(C(C)=O)CC1` (stereo not given), the “activity change, negative = growth inhibition” value was 18.6% (inactive).
Turning to `COC(=O)C1=C(C(=O)OC)[C@@H]2N(C)c3ccccc3[C@@]23C[C@@H](C(=O)OC)N(C(C)=O)C3=N1`, the “activity change, negative = growth inhibition” value is 1.75% (inactive).
The same measure, in the same setting: to `O=C1Cc2cc(S(=O)(=O)Nc3cccc(F)c3)ccc2N1` belongs 0.84% (inactive).
Take `COc1ccc(CNS(=O)(=O)c2ccc(-c3cnc(C4CC4)o3)cc2)cc1`: the Potency was 13 µM (active).
On to `O=C(COC(=O)c1ccc(Br)o1)NC12CC3CC(CC(C3)C1)C2`, for which the “activity change, negative = growth inhibition” value is -6.16% (inactive).
On the same count and under the same terms, for `C/C(CC(=O)NC(C)c1ccccc1)=N\NC(N)=S` (stereo not given) the value was 2.8% (inactive); for `CCN1C(=O)CS/C1=N\c1nccs1`, -2.04% (inactive).
The same measure, in the same setting: to `CCCN1C2CCCC1CC(NC(=O)c1cccc(OC)c1)C2` (stereo not given) belongs -4.33% (inactive); to `Cc1c(C#N)c2ncn(CC#N)c(=O)c2n1-c1ccccc1`, -2.44% (inactive).
In the case of `COc1ccc([C@H]2CC(=O)C=C(c3ccc(C)cc3)C2)cc1`, the “activity change, negative = growth inhibition” value is -27.9% (inactive).
On the same count and under the same terms, to `CC(NC(=O)Nc1ccc2c(c1)OCO2)c1ccncc1` (stereo not given) belongs 1.21% (inactive); to `CNc1ccc(-c2nc(-c3ccccc3C)no2)cc1[N+](=O)[O-]`, -16% (inactive); to `O=C(O)CCC(=O)Nc1ccc(N2CCOCC2)cc1`, -10.6% (inactive).
Take `CC(N)(C(=O)O)c1ccc(-c2nn[nH]n2)cc1` (stereo not given): the “activity change, negative = growth inhibition” value is -9.19% (inactive).
In the case of `Cc1ccc(C)c(S(=O)(=O)c2nnn3c2nc(N2CCOCC2)c2sccc23)c1`, the Potency is 23.1 µM (active).
Turning to `Cc1ccc(Nc2nc(Cl)c(C=O)s2)cc1`, the Potency is 23.1 µM (active).
As to `CC(C)S(=O)(=O)c1csc(NC(=O)Nc2ccc(Cl)cc2)c1Cl`, the Potency is 16.4 µM (active).
Consider `CC(/C=C/c1ccccc1)=N\NC(=O)C1CC1(C)c1ccccc1` (stereo not given), for which the Potency was 18.4 µM (active).
On to `CN1CCN(C(=O)C2=C[C@H](c3ccc4c(c3)OCO4)C[C@H](OCc3ccc(CO)cc3)O2)CC1`, for which the “activity change, negative = growth inhibition” value is -15.1% (inactive).
As to `CC(CCO)Nc1nc2c([nH]1)c(=O)n(C)c(=O)n2C` (stereo not given), the “activity change, negative = growth inhibition” value was -0.337% (inactive).
The same measure, in the same setting: to `CC(=O)Nc1ccc(NC(=O)c2sc3nc4c(c(-c5ccc(C)cc5)c3c2N)CCC4)cc1` belongs -9.97% (inactive); to `CC(=O)CC[C@@H](C)O[C@@H]1OC(C)[C@H](O)CC1O` (stereo not given in full), -3.14% (inactive).
Same read-out and setting: for `CC1(C)CC(=O)C=C(NC2CC(C)(C)NC(C)(C)C2)C1` the value was 0.396% (inactive); for `COc1ccc(C(=O)CSc2nccc(=O)[nH]2)cc1`, -14.2% (inactive).
On the same count and under the same terms, to `COc1cc2[nH]c(O)c(C=O)c2cc1OC` belongs -9.43% (inactive).

Values taken from PubChem BioAssay AID686978 (National Center for Advancing Translational Sciences (NCATS), 2013).
